The results in this text go back to PubChem BioAssay.

Structures are written as SMILES. Values without a mark were called inactive. No rule for the calls is given here.

Lethal factor (Bacillus anthracis), sequence (P15917 whole entry, looked up): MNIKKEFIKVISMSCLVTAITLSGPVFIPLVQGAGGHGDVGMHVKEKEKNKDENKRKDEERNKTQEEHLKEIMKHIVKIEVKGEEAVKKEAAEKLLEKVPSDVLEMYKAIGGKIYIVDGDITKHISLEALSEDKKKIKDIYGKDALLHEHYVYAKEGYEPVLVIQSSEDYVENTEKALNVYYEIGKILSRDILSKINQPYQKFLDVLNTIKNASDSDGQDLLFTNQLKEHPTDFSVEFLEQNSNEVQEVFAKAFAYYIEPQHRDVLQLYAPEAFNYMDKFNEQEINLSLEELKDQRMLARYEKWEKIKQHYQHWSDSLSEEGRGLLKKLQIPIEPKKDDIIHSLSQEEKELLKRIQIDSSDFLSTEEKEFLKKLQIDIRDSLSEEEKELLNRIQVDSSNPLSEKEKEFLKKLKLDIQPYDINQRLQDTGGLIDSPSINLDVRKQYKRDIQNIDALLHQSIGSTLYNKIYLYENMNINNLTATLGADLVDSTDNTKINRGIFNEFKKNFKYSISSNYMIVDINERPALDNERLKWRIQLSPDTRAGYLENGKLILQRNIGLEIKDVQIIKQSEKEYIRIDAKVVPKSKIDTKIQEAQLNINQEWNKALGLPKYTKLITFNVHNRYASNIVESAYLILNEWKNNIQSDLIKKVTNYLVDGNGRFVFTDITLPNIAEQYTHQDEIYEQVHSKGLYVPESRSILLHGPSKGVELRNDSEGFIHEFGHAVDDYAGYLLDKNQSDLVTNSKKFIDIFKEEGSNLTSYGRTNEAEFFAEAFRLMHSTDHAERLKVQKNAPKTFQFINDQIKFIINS

The assay concerns the target Lethal factor (Bacillus anthracis) (UniProt P15917). The assay can be described thus: Bacillus anthracis lethal factor inhibition, microsphere flow cytometry protease assay, validation at 10 µM (AID 588461). The conditions noted are these: multiplex microsphere protease cleavage assay, stronger effect = higher value. Background: Flow cytometry measures light scatter and fluorescence of single cells or particles in a stream.
As for `CC/C(=C(\c1ccc(O)cc1)c1ccc(OCCN(C)C)cc1)c1ccccc1`, the inhibition – broadly, the relative decrease from the control value, in per cent – is -2.3%. The value for `O=C(O)Cc1ccc(-c2ccccc2)cc1` was 0.5%; that for `C=CCc1cccc2cc(C(=O)Nc3ccc(CC(=O)O)cc3)c(=O)oc12` was 0.8%; that for `C[C@]12CC[C@@H]3c4ccc(OS(=O)(=O)O)cc4CC[C@H]3[C@@H]1CCC2=O` was -0.2%.

Turning to `CC1(C)CC(=O)C2=C(C1)c1c(ccc3ccccc13)NC2c1ccco1` (stereo not given), the inhibition was 3.8%. On to `Nc1ccc(S(=O)(=O)NC(=O)c2ccccc2)cc1`, for which the inhibition is -2.7%. With `COC1CCN(C(=O)c2ccc(OC3CCN(Cc4ccccn4)CC3)cc2)CC1`, the inhibition is 0.5%. The value for `CCCCN(CCCC)CCCOC(=O)c1ccc(N)cc1` was 1.4%; that for `N#CCC(N)=C(C#N)C#N` was -6%; that for `Cc1c(OC(=O)CNC(=O)OC(C)(C)C)ccc2c3c(c(=O)oc12)CCC3` was -2.2%. The value for `CCS(=O)(=O)Nc1cc(OC)c(OC)cc1Cc1nccc2cc(OC)c(OC)cc12` was -0.6%.

With `N=C(N)c1ccc(OCCCCCOc2ccc(C(=N)N)cc2)cc1`, the inhibition was -2.7%. The value for `COC(=O)[C@@H](N)CS` was -1.2%; that for `CCC(=O)Oc1ccc(/C(CC)=C(\CC)c2ccc(OC(=O)CC)cc2)cc1` was -0.2%. The value for `OCC1CCN(Cc2cn(Cc3ccccc3)nc2-c2cc3ccccc3o2)CC1` was -0.9%; that for `O=C(CCN1CCC(c2ccccc2)C1)c1ccc2c(c1)OCCO2` (stereo not given) was -1.8%. With `O=C(OCCN1CCOCC1)c1cccs1` the figure was -1.2%; with `O=C(c1cc2cc(Br)ccc2o1)N1CCCCC1`, 8.5%; with `CCOC(=O)Cc1c(C)nc(N)[nH]c1=O`, -3.1%.

With `COc1ccc(C2CC(c3c(O)cc(C)oc3=O)=NCCS2)c(OC)c1` (stereo not given), the inhibition is 4.3%.

Consider `C#C[C@]1(O)CC[C@H]2[C@@H]3CCC4=C(CCC(=O)C4)[C@H]3CC[C@@]21C`, for which the inhibition was 0.8%. The value for `CC(=O)OCC(=O)C1=CCC2C3CCC4=CC(=O)C=CC4(C)C3(F)C(OC(C)=O)CC12C` (stereo not given) was 2.4%; that for `CC1CCN(C(=O)Oc2ccccc2)CC1` was 3.8%; that for `O=C(CCSc1ccccc1)N1CCCC1` was -2.3%.

Turning to `CCN1CCN(C(=O)N[C@@H](C(=O)N[C@@H]2C(=O)N3[C@@H]2SC(C)(C)[C@@H]3C(=O)O)c2ccccc2)C(=O)C1=O`, the inhibition is 1.4%. With `COc1ccc(OC)c(NC2=C(Cl)C(=O)N(Cc3ccccc3)C2=O)c1` the figure was -12.4%; with `c1ccc(CNc2ncnc3nc[nH]c23)cc1`, -4.8%; with `O=C1c2ccccc2N2C(=O)c3ccccc3C2N1Cc1ccco1` (stereo not given), 2.8%. With `COc1cccc2cc(-c3ccccc3)c(=O)oc12` the figure was 1.7%; with `O=C(CS(=O)(=O)c1ccccc1)c1ccc2c(c1)OCCO2`, 2.2%; with `CCOC(=O)c1cccc(C(=O)OCC)n1`, -6.9%. The value for `CCc1nc2ccccc2n1Cc1ccc(OC)c(OC)c1` was 0.6%. Consider `CC(C)=CCC/C(C)=C/CC/C(C)=C/CC/C(C)=C/CC1=C(C)C(=O)c2ccccc2C1=O`, for which the inhibition is -3%.

Consider `COC(=O)c1cc(OC)c(OC)cc1NC(=O)CN1C(=O)c2ccccc2C1=O`, for which the inhibition is -5.5%.

For `Cc1ccc2c(c1)C(O)(CC(=O)/C=C/C=C/c1ccccc1)C(=O)N2` (stereo not given), the inhibition was -8.4%. The value for `CCOC(=O)C1(Cc2cccc(Cl)c2)CCCN(C2CCN(C(C)=O)CC2)C1` (stereo not given) was -5.1%. For the compound `CCOc1ccc(NC(=O)N[C@@H](CCSC)C(=O)OC)cc1`, the inhibition was -4.6%. The value for `CC(C)(C)OC(=O)N1CC(O)CC1C(=O)OCC(=O)c1ccc(Cl)cc1` (stereo not given) was 0.1%. With `Cc1ccc2[nH]c3c(c2c1)CN(C(=O)CN1CCSCC1)CC3` the figure was 11.6%. The value for `Cc1cccc(CN2CCN(C(c3ccccc3)c3ccc(Cl)cc3)CC2)c1` (stereo not given) was -9.2%.
